Hits are enriched below; roughly 19% of the tested compounds scored in any of these assays.
IL-1B inflam inh: qHTS for Inhibitors of Inflammasome Signaling: IL-1-beta AlphaLISA Primary Screen; activity change, % at 57.5 µM; THP-1 LPS/ATP IL-1B secretion, AlphaLISA, 16 h; active compounds read low; 360,000 compounds, 4.7% hits; in the data active = activity change below about -50%; inconclusive = mostly about -30% to -49%
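Secreted IL-1B measured by AlphaLISA bead assay after 16 h compound exposure of THP-1 cells; compounds (final up to 57.5 uM) added 1 h before LPS (250 ng/mL) and ATP (1.25 mM) stimulation; lower signal means less secretion.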
HT1080 IDH1KD tx: qHTS for induction of synthetic lethality in tumor cells producing 2HG: qHTS for the HT-1080-IDH1KD cell line | HT-1080 IDH1 knockdown viability, ATP luminescence, 48 h | AID 686971, 2013 | 360,000 compounds, 2% hits | Potency, µM (titrated, usually from 46.1 µM), without a hit: at the top dose activity, negative = toxicity, usual class: cytotoxic;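 note: potency is the fitted concentration of half-maximal effect; 0% = DMSO wells and -100% = cell-free medium wells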
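Viability of IDH1-knockdown HT-1080 fibrosarcoma cells was assessed by CellTiter-Glo after 48 h at 37 °C with titrated compound; concentration-effect curves were classified by fit quality and response size.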
uPA generation: qHTS for Inhibitors of Cell Surface uPA Generation; cell surface uPA generation assay, qHTS; Potency, µM (top dose mostly 38.3 µM), inactives show at the highest dose activity change, negative = inhibition, usual class: inhibitors; 330,000 compounds, 0.31% hits; active = well fitted inhibition curve with a large enough effect; inconclusive = small, poorly fitted or top-dose-only effect; inactive = no such curve, though single readings can be large or run the other way; tested in mouse RAW 264.7 cells; note: potency is the fitted concentration of half-maximal effect; nearly all actives have a fitted effect of over 55% in size
HT1080NT lethal: qHTS for induction of synthetic lethality in tumor cells producing 2HG: qHTS for the HT-1080-NT fibrosarcoma cell line; HT-1080-NT fibrosarcoma viability, CellTiter-Glo ATP luminescence, 48 h; Potency, µM (top dose mostly 46.1 µM), without a hit: at the highest dose activity, negative = less viability, usual class: cytotoxic; 360,000 compounds, 1.6% hits; AID 686970, 2013;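 note: NT is the 2HG producing partner of a matched IDH1 knockdown line; potency is the fitted concentration of half-maximal effect; 0% = DMSO-treated cells and -100% = media-only wells without cells; nearly all actives have a fitted effect of over 55% in size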
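750 cells/well, RPMI + 5% FBS; 2 h settle, compound pin-transfer, 48 h at 37 degrees C. CellTiter-Glo 10 min RT, luminescence. Normalized to DMSO and media-only wells.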
DT40 TDP1 CPT: qHTS for Inhibitors of human tyrosyl-DNA phosphodiesterase 1 (TDP1): qHTS in cells in presence of CPT | Potency, µM (top dose mostly 46.2 µM), for the others: at the highest dose activity change, negative = growth inhibition, hits mostly inhibitors | chicken DT40 Tdp1-/-;hTDP1 cells + 20 nM CPT, ATP luminescence, 48 h | 420,000 compounds, 12% hits; note: potency is the fitted concentration of half-maximal effect; nearly all actives have a fitted effect of over 55% in size
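Chicken DT40 Tdp1-/- cells stably complemented with human TDP1 were seeded at 400 cells/well in medium containing 20 nM camptothecin, exposed to pin-transferred compounds, and grown at 37 °C for at least 48 hr. Viability was read as ATP luminescence.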
TDP1 cell noCPT: qHTS for Inhibitors of human tyrosyl-DNA phosphodiesterase 1 (TDP1): qHTS in cells in absence of CPT. DT40 Tdp1-/- hTDP1 cells, no CPT, ATP luminescence, 48 h. 420,000 compounds, 15% hits. Potency, µM (highest dose often 46.2 µM), inactives show at the highest dose activity change, negative = growth inhibition, usual class: inhibitors. AID 686978, 2013; note: potency is the fitted concentration of half-maximal effect; nearly all actives have a fitted effect of over 55% in size
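Seeded 400 DT40-hTDP1 cells/well (vehicle DMSO, no 20 nM CPT); pinned compounds; ≥48 hr at 37 °C; CellTiter-Glo luminescence as viability measure.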
Numbers without * were called inactive; ! = not confirmed by another sample; [ ] = another dose, or the depositor's remark. Unless noted, calls come from the whole dose curve; as a rule, active = well fitted curve in the direction sought with a large enough effect; inconclusive = small, poorly fitted or top-dose-only effect, or another doubt; inactive = no such curve, though single readings can be large; an effect the other way counts as inactive or inconclusive. Unless noted, % is set by controls: 0 for no effect and ±100 for the full control effect.

How did O=S(=O)(c1ccc2nc(Nc3cccc(F)c3)ccc2c1)N1CCCC1 do in these assays?
DT40 TDP1 CPT: 23µM*; TDP1 cell noCPT: inconclusive

How did CCOc1ccc(C(=O)NC(=S)Nc2ccc(N3CCC(C)CC3)cc2)cc1[N+](=O)[O-] do in these assays?
IL-1B inflam inh: -7; HT1080 IDH1KD tx: -8%; uPA generation: 4%; HT1080NT lethal: 1%; DT40 TDP1 CPT: inconclusive; TDP1 cell noCPT: 12µM*

What do the screens show for `CCOC(=O)c1c(S(=O)(=O)N2CCC(C(=O)Nc3ncccc3C)CC2)c(C)n(C)c1C`?
DT40 TDP1 CPT: -12%; TDP1 cell noCPT: 1%

Results for CN(C)CCNC(=O)Cn1c(=O)c2cccn2c2ccc(F)cc21 ?
IL-1B inflam inh: inconclusive; HT1080 IDH1KD tx: -6%; uPA generation: inconclusive; HT1080NT lethal: -2%; DT40 TDP1 CPT: 23µM*!; TDP1 cell noCPT: 16µM*!

How did CN(C(=O)Nc1ccccc1)C1CCCCC1 do in these assays?
IL-1B inflam inh: -9; HT1080 IDH1KD tx: 8%; uPA generation: 6%; HT1080NT lethal: 15%; DT40 TDP1 CPT: 4%; TDP1 cell noCPT: 1%

Results for COc1ccc(CNC(=O)CNS(=O)(=O)c2cccs2)cc1 ?
IL-1B inflam inh: -8; HT1080 IDH1KD tx: 12%; uPA generation: 6%; HT1080NT lethal: 6%; DT40 TDP1 CPT: 3%; TDP1 cell noCPT: 10%

What do the screens show for `Cn1c(SCC(=O)N(C2CCCCC2)C2CCCCC2)nnc1-c1cccs1`?
IL-1B inflam inh: -5; HT1080 IDH1KD tx: 3%[9.24 µM]; uPA generation: inconclusive; HT1080NT lethal: inconclusive; DT40 TDP1 CPT: inconclusive; TDP1 cell noCPT: 16µM*

Results for Cc1nc2c(c(=O)n1CCC1=CCCCC1)c1nc3ccccc3nc1n2/N=C/c1ccco1 ?
IL-1B inflam inh: -16; HT1080 IDH1KD tx: 17%; uPA generation: 9%; HT1080NT lethal: 1%; DT40 TDP1 CPT: 16µM*; TDP1 cell noCPT: 23µM*

How did COc1ccc(-n2c(=O)c3c(c4cc(OC)ccc4n3C)n(Cc3cccc(OC)c3)c2=O)cc1 do in these assays?
DT40 TDP1 CPT: -20%; TDP1 cell noCPT: -16%

What do the screens show for `CC(NCCC1(C(C)C)CCOC(C)(C)C1)c1cccs1` (configuration not stated)?
IL-1B inflam inh: -15; HT1080 IDH1KD tx: 5%; uPA generation: -2%; HT1080NT lethal: 2%; DT40 TDP1 CPT: -20%; TDP1 cell noCPT: inconclusive

Results for COc1cc(CCC(C)=O)ccc1OC(=O)c1c(F)cccc1Cl ?
IL-1B inflam inh: 4; HT1080 IDH1KD tx: -15%; uPA generation: 1%; HT1080NT lethal: -22%; DT40 TDP1 CPT: 5%; TDP1 cell noCPT: inconclusive

Results for Cc1cc(C)c(S(=O)(=O)Nc2cc(-c3cn4ccccc4n3)ccc2C)cc1C ?
DT40 TDP1 CPT: 21µM*; TDP1 cell noCPT: 21µM*

How did CSc1cccc(NS(=O)(=O)c2ccc3[nH]cc(C(=O)N4CCCCCC4)c(=O)c3c2)c1 do in these assays?
DT40 TDP1 CPT: -23%; TDP1 cell noCPT: -11%

What do the screens show for `COc1cc(OC)nc(NC(=O)COC(=O)c2cccc(Cl)c2)n1`?
IL-1B inflam inh: 16; HT1080 IDH1KD tx: 11%; uPA generation: 3%; HT1080NT lethal: 26%; DT40 TDP1 CPT: 0%; TDP1 cell noCPT: -7%

What do the screens show for `Cn1c(=O)c([N+](=O)[O-])c(N2CCSCC2)c2ccccc21`?
IL-1B inflam inh: -22; HT1080 IDH1KD tx: -10%; uPA generation: -8%; HT1080NT lethal: -10%; DT40 TDP1 CPT: inconclusive; TDP1 cell noCPT: inconclusive

How did Cn1c(=O)cc(SCC(=O)Nc2cccc(C#N)c2)c2ccc(Cl)cc21 do in these assays?
DT40 TDP1 CPT: -17%; TDP1 cell noCPT: -22%

What do the screens show for `COc1ccc([C@H]2N[C@]3(CCCN(Cc4ccc(C(F)(F)F)cc4)C3=O)[C@H]3C(=O)N(Cc4ccccc4)C(=O)[C@@H]23)cc1`?
IL-1B inflam inh: 0; HT1080 IDH1KD tx: inconclusive; HT1080NT lethal: -27%; DT40 TDP1 CPT: inconclusive; TDP1 cell noCPT: 18µM*

How did Cc1ccc(CNC(=O)C2CCN(S(=O)(=O)c3c(C)noc3/C=C/N(C)C)CC2)cc1 do in these assays?
IL-1B inflam inh: 0; HT1080 IDH1KD tx: 7%; uPA generation: -11%; HT1080NT lethal: 0%; DT40 TDP1 CPT: 1%; TDP1 cell noCPT: 14%

What do the screens show for `Cc1ccc(CSc2nc3cccnc3n2Cc2nc(-c3ccccc3F)oc2C)cc1`?
DT40 TDP1 CPT: 4.6µM*; TDP1 cell noCPT: 3.7µM*

What do the screens show for `CCCCN(Cc1ccco1)C(=O)C1CCCN(c2ncnc3c2nc2n3CCCCC2)C1` (configuration not stated)?
IL-1B inflam inh: -13; HT1080 IDH1KD tx: inconclusive; uPA generation: 6%; HT1080NT lethal: inconclusive; DT40 TDP1 CPT: 16µM*; TDP1 cell noCPT: 15µM*

Results for CC1(C)COC(c2cc([N+](=O)[O-])ccc2Cl)=N1 ?
IL-1B inflam inh: -9; HT1080 IDH1KD tx: 1%[9.24 µM]; uPA generation: -2%; HT1080NT lethal: 6%; DT40 TDP1 CPT: -1%; TDP1 cell noCPT: 3%

Results for CCOc1cccc(C2C=C(c3ccc4c(c3)OCO4)NC(c3cccc(Br)c3)N2)c1O (configuration not stated) ?
DT40 TDP1 CPT: 10µM*; TDP1 cell noCPT: 10µM*

Results for CCOCCCN(Cc1cc2cc(C)cc(C)c2[nH]c1=O)C(=O)N(CC)CC ?
IL-1B inflam inh: 22; HT1080 IDH1KD tx: 8%; uPA generation: 0%; HT1080NT lethal: 5%; DT40 TDP1 CPT: 15µM*; TDP1 cell noCPT: 16µM*

Results for O=C(O)COc1ccc2c(-c3ccccc3)cc(=O)oc2c1 ?
IL-1B inflam inh: 10; HT1080 IDH1KD tx: 17%; uPA generation: 2%; HT1080NT lethal: 16%; DT40 TDP1 CPT: -1%; TDP1 cell noCPT: -2%

How did CSCCC(C(=O)Nc1c(C)cccc1C)n1c(-c2ccc(-c3ccccc3)cc2)nc2ccccc21 (configuration not stated) do in these assays?
IL-1B inflam inh: -9; HT1080 IDH1KD tx: 6%; HT1080NT lethal: 9%; DT40 TDP1 CPT: 10µM*; TDP1 cell noCPT: inconclusive

Source: PubChem
